# Unmarked numbers belong to inactive results. Inconclusive results are not listed. A call without a number means that no potency is given here. Active and inactive are the calls of the source. Unless noted, calls come from the whole dose curve; as a rule, active = well fitted curve in the direction sought with a large enough effect; inconclusive = small, poorly fitted or top-dose-only effect, or another doubt; inactive = no such curve, though single readings can be large; an effect the other way counts as inactive or inconclusive.
# How the values were obtained:
# [1] = target: Glutathione peroxidase 1 (Homo sapiens) (UniProt P07203); test: Primary qHTS Assay for Inhibitors of Recombinant Selenoprotein Glutathione Peroxidase 1 (GPX1) (AID 1845191); note: nearly all actives have a fitted effect of over 65% in size; note: potency is the fitted concentration of half-maximal effect
# How it was run: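 GPX1 10 nM, GR 100 nM, GSH 1 mM, NADPH 0.5 mM, CHP 0.5 mM (final). 30-min cpd preincubation, RT. Ex340/Em450 read t=0, t=15 min.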
# [2] = target: Glucocorticoid receptor (Homo sapiens) (UniProt P04150); test: GR-EFC Redistribution (AID 451; calls by dose curve; note: potency is the fitted concentration of half-maximal effect); settings: CHO-K1 GR-EFC translocation, beta-gal luminescence, 2 h
# How it was run: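 CHO-K1 cells stably expressing nuclear-localized β-gal enzyme acceptor and GR fused C-terminally to the enzyme donor fragment; ligand-driven nuclear translocation restores β-gal by complementation. Compounds titrated up to 46 uM final, 2 h at 37 °C; luminescence read.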
# [3] = target: Mitogen-activated protein kinase 10 (Mus musculus) (UniProt Q61831); test: JNK3 AlphaScreen Assay (AID 530; active = well fitted curve in either direction with a large enough effect, not every such curve was filed as active;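 note: kinase came from lysate of stimulated human HepG2 cells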; note: potency is the fitted concentration of half-maximal effect)
# How it was run: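 Biotinylated GST-cJun(1-79) served as substrate for JNK3 in HepG2 lysates stimulated with IL-1beta and TNF-alpha. ATP was 10 uM final, pH 7.6. Ser73 phosphorylation was quantified by AlphaScreen (680 nm excitation).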
# [4] = target: Dual specificity protein kinase CLK4 (Homo sapiens) (UniProt Q9HAZ1); test: qHTS Assay for Inhibitors of CDC-like Kinase 4 (ADP-FP Assay) (AID 1795);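 note: recombinant human CLK4 phosphorylating RS repeat peptide at 1 µM ATP; series mostly up to about 50 µM; nearly all actives have a fitted effect of over 60% in size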
# How it was run: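 Kinase activity was followed as ADP output, converted from fluorescence polarization with a calibration curve. Reactions ran one hour at low ATP (1 uM) with RS peptide substrate.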
# [5] = Viability counterscreen for agonist of constitutive androstane receptor (CAR) against the NCATS DSHEA and TCM libraries (AID 1794838)
# How it was run: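 Multiplexed counterscreen: after 24 h compound exposure with 0.75 uM PK11195, HepG2-CYP2B6-hCAR viability was quantified fluorimetrically (CellTiter-Fluor, 405/540 nm) prior to the ONE-Glo luciferase read.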
# [6] = target: Nuclear receptor subfamily 1 group I member 3 (Homo sapiens) (UniProt Q14994); test: Primary qHTS for agonist of constitutive androstane receptor (CAR) against the NCATS DSHEA and TCM libraries (AID 1794839); note: potency is the fitted concentration of half-maximal effect
# How it was run: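 Concentration–response screen in HepG2-CYP2B6-hCAR cells under 0.75 µM PK11195; 24 h exposure; luminescent reporter signal with multiplexed fluorescent viability.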
# [7] = HepG2 viability counterscreen (readout 2: ATP content) against the NCATS DSHEA and TCM libraries (AID 1794840);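 note: HepG2 cells exposed to substances for about 24 h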
# How it was run: (§1)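 After HepG2 cells attach for ~4 h, substances are added and incubated ~24 h at 37C, 5% CO2. GF-AFC fluorescence then CellTiter-Glo luminescence give protease and ATP readouts.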
# [8] = HepG2 viability counterscreen (readout 1: protease activity) against the NCATS DSHEA and TCM libraries (AID 1794841);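 note: cells exposed to compounds for about 24 h before the protease read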
# How it was run: as §1
# [9] = target: Cytochrome P450 3A4 (Homo sapiens) (UniProt P08684); test: qHTS for inhibitors of CYP3A4 against the NCATS DSHEA and TCM libraries (AID 1919971);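 note: inhibition lowers luminescence from luciferin made by CYP3A4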
# How it was run: (§2)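 Isoform-specific enzyme and substrate levels; enzyme-free wells as background. Reaction: 1x NADPH regenerating system, 30-45 min, room temperature, shielded from light; luminescent detection reagent added, 30 min.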
# [10] = target: Cytochrome P450 2D6 (Homo sapiens) (UniProt P10635); test: qHTS for inhibitors of CYP2D6 against the NCATS DSHEA and TCM libraries (AID 1919972)
# How it was run: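 qHTS, concentration–response format with most substances from 19.5 nM. CYP2D6 + pro-luciferin substrate, 15 min with compound, then 1x NADPH regen, 30–45 min RT dark. Glo detection 30 min, luminescence. Quinidine control.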
# [11] = target: Cytochrome P450 2C9 (Homo sapiens) (UniProt P11712); test: qHTS for inhibitors of CYP2C9 against the NCATS DSHEA and TCM libraries (AID 1919973); note: potency is the fitted concentration of half-maximal effect
# How it was run: as §2
# [12] = target: Cytochrome P450 2C19 (Homo sapiens) (UniProt P33261); test: qHTS for inhibitors of CYP2C19 against the NCATS DSHEA and TCM libraries (AID 1919974);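 note: luminescence from luciferin released by CYP2C19 oxidation of a pro-luciferin substrate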; note: potency is the fitted concentration of half-maximal effect
# How it was run: as §2
# [13] = KB-3-1 P-gp reporter qHTS against the NCATS DSHEA and TCM libraries (AID 1919975)
# How it was run: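 Cell viability qHTS: 500 KB-3-1 cells/well, substances in titration, ~72 h, 37C; luminescent CellTiter-Glo read.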
# [14] = target: Cytochrome P450 1A2 (Homo sapiens) (UniProt P05177); test: qHTS for inhibitors of CYPIA2 against the NCATS DSHEA and TCM libraries (AID 1919976); note: potency is the fitted concentration of half-maximal effect
# How it was run: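 Furafylline served as the plate control. Compounds met CYP1A2 and pro-luciferin substrate 15 min before NADPH regeneration solution (1x) was added; after 30-45 min at RT, P450-Glo reagent was added for 30 min and luminescence was measured.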
# [15] = qHTS Counterscreen for compound interference against the NCATS DSHEA and TCM libraries (AID 1919978); settings: firefly luciferase detection reagent interference, luminescence;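 note: compounds preincubated with 1 µM D-luciferin or buffer before detection reagent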
# How it was run: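 Interference check: test samples were incubated with D-luciferin (final 1 uM) or buffer only for 15 min, room temperature, in a qHTS titration up to 39.8 uM, then developed with detection reagent and read by luminescence.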
# [16] = Dual reporter qHTS for agonist of Pregnane X Receptor (hPXR) against the NCATS DSHEA and TCM libraries: Fluorescence readout (AID 1920058)
# How it was run: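 In this qHTS counter-read, reporter-bearing HepG2 cells in charcoal-stripped serum received substances for approximately 24 h before viability was assessed fluorometrically with CellTiter-Fluor.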
# [17] = target: Nuclear receptor subfamily 1 group I member 2 (Homo sapiens) (UniProt O75469); test: Dual reporter qHTS for agonist of Pregnane X Receptor (hPXR) against the NCATS DSHEA and TCM libraries: Luminescence readout (AID 1920059)
# How it was run: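 hPXR-LucHepG2 cells in phenol red-free DMEM with 5% charcoal-stripped FBS, 2000 cells/well, attached 5 h, then exposed 24 h at 37C to compounds; rifampicin as positive agonist control (2.8 nM–92 uM). Luciferase luminescence read.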
# [18] = Viability counterscreen for antagonist of constitutive androstane receptor (CAR) against the NCATS DSHEA and TCM libraries (AID 1794837);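 note: compound exposure lasted 24 h before viability reading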
# How it was run: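 Counterscreen performed in a 1536-well qHTS format using HepG2-CYP2B6-hCAR cells; samples titrated in the presence of 48 uM CITCO, with viability measured fluorometrically (405/540 nm) after 24 h.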
# [19] = Dual reporter qHTS for antagonist of Pregnane X Receptor (hPXR) against the NCATS DSHEA and TCM libraries: Fluorescence Readout (AID 1920061)
# How it was run: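 In antagonist mode, 2 uM rifampicin was added to hPXR-Luc HepG2 cells alongside test substances, incubated 24 h at 37 C; luminescence gave reporter activity, and CellTiter-Fluor fluorescence (405/540 nm) gave viability.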
# Chain of Dual specificity protein kinase CLK4 (Homo sapiens) (Q9HAZ1 whole entry, looked up): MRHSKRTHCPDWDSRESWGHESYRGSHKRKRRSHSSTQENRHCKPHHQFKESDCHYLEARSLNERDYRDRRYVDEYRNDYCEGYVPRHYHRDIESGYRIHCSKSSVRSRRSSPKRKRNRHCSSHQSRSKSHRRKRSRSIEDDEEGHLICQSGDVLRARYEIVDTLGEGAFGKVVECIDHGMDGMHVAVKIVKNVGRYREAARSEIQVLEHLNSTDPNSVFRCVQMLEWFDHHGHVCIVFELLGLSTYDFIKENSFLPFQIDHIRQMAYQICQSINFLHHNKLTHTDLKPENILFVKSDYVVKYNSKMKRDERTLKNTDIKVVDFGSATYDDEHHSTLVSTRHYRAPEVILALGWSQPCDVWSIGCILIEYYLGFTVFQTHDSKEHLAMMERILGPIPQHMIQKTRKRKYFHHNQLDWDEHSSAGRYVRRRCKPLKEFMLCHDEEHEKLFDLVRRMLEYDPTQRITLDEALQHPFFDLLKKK
# Chain of Glucocorticoid receptor (Homo sapiens) (P04150 whole entry, looked up, the tested form may be a part): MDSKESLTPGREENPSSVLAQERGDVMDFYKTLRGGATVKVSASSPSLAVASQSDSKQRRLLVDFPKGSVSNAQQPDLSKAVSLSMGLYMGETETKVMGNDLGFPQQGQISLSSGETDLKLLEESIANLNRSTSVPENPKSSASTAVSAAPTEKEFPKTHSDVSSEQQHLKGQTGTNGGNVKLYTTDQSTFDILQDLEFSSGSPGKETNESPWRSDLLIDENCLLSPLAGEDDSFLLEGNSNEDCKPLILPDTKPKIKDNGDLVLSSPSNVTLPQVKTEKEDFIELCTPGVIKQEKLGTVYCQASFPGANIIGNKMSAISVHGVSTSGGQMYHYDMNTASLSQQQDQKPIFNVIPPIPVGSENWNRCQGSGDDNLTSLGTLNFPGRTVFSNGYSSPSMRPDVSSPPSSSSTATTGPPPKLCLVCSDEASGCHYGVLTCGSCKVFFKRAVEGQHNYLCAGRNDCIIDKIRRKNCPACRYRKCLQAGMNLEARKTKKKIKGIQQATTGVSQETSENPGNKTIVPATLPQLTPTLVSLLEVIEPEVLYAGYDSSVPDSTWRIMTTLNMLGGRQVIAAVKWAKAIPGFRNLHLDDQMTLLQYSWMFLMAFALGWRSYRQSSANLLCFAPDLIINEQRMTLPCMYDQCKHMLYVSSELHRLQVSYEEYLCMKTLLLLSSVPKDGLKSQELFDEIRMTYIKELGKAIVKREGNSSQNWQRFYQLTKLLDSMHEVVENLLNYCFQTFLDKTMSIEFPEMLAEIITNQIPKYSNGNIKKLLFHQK
# Chain of Glutathione peroxidase 1 (Homo sapiens) (P07203 whole entry, looked up): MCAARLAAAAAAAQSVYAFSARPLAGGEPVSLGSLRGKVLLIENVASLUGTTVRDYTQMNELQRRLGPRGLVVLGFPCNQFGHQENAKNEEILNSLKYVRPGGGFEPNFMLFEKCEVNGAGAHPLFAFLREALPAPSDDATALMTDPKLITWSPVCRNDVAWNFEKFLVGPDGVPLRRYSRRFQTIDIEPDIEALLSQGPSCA
# Chain of Cytochrome P450 1A2 (Homo sapiens) (P05177 whole entry, looked up): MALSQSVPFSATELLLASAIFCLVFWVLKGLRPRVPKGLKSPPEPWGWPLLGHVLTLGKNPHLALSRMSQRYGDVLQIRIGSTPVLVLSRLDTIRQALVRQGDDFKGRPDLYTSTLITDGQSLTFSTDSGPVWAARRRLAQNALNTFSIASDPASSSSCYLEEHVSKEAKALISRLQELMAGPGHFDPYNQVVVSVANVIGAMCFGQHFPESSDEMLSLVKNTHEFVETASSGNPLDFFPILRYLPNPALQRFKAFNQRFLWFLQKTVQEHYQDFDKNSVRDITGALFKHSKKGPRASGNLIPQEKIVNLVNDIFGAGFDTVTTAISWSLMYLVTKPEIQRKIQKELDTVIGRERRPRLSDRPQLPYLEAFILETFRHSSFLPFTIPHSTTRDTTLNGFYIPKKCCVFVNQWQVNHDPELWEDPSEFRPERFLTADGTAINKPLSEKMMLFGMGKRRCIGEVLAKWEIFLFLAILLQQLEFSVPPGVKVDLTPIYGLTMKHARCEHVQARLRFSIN
# Chain of Cytochrome P450 2D6 (Homo sapiens) (P10635 whole entry, looked up): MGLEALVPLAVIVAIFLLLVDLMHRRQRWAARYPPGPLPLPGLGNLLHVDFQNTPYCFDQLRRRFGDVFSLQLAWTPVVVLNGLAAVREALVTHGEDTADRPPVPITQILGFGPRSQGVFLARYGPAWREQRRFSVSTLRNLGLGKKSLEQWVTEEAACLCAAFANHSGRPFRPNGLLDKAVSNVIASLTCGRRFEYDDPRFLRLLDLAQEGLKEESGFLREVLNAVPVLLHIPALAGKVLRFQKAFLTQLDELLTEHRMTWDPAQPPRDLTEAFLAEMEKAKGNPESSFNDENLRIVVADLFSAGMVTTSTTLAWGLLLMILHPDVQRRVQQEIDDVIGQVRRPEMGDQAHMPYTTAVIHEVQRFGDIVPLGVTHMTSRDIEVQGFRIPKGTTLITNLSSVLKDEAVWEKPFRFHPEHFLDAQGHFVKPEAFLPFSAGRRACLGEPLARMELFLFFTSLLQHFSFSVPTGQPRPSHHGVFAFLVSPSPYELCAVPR
# Chain of Cytochrome P450 2C9 (Homo sapiens) (P11712 whole entry, looked up): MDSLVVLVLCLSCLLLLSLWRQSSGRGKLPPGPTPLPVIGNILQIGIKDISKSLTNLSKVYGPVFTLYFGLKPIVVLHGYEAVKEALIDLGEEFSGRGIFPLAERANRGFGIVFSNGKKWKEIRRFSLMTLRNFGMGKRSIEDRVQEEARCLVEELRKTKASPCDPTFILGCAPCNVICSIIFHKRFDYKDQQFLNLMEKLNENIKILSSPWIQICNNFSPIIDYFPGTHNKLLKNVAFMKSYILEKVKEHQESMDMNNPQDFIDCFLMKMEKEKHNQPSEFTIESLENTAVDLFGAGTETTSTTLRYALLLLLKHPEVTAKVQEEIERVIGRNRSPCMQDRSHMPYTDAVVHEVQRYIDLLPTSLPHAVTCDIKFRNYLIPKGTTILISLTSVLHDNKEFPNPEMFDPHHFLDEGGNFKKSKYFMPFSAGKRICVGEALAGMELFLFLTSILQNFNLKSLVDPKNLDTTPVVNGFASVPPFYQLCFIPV
# Chain of Cytochrome P450 3A4 (Homo sapiens) (P08684 whole entry, looked up, canonical isoform): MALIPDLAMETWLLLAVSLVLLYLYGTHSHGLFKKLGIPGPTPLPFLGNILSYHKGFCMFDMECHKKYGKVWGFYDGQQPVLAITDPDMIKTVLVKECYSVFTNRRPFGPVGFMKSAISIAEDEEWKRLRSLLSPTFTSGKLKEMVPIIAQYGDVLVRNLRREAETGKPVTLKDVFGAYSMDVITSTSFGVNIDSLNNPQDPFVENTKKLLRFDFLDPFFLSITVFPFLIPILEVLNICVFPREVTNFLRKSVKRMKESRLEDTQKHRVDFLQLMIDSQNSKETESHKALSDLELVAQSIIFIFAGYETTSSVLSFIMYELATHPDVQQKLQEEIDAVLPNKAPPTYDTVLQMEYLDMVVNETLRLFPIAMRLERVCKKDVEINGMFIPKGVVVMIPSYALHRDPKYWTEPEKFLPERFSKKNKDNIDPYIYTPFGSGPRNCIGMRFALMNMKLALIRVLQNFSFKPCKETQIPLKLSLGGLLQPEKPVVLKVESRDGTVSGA
# Chain of Cytochrome P450 2C19 (Homo sapiens) (P33261 whole entry, looked up): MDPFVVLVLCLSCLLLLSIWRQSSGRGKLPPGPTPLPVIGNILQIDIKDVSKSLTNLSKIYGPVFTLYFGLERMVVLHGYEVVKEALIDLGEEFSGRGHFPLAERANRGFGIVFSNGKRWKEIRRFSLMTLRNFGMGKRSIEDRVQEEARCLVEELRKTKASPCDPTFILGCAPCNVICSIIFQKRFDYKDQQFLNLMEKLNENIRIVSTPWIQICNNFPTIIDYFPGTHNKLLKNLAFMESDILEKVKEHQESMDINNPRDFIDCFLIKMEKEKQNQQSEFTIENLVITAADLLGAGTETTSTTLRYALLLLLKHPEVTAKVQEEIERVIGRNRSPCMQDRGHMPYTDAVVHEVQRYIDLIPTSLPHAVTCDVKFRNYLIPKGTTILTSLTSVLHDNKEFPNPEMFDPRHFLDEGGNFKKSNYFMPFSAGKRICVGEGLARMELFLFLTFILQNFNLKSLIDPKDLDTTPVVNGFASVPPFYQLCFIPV
# Chain of Nuclear receptor subfamily 1 group I member 3 (Homo sapiens) (Q14994 whole entry, looked up): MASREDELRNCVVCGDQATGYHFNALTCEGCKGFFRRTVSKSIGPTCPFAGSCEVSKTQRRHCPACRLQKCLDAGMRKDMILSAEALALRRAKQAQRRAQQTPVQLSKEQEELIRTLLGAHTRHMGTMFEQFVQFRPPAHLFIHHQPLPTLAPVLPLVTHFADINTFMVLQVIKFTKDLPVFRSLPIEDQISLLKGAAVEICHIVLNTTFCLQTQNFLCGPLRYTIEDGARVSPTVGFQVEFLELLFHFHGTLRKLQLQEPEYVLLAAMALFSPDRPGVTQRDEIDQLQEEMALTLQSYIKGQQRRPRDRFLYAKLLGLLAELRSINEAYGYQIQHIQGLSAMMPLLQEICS
# Chain of Nuclear receptor subfamily 1 group I member 2 (Homo sapiens) (O75469 whole entry, looked up): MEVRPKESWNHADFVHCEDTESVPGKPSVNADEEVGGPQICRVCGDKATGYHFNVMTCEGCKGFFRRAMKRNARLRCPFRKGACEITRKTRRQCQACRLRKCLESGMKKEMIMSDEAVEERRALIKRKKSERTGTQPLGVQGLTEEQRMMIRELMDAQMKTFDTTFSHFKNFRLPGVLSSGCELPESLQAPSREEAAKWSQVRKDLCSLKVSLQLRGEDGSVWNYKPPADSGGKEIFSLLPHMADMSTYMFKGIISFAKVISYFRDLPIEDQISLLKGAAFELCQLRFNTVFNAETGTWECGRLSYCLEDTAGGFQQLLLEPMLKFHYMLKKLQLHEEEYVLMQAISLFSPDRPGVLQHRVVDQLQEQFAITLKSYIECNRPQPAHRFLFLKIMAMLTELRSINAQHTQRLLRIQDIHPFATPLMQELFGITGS
structure (smiles),measurement,setting,value
COc1ccc(Nc2cc(C)c3cc(NC(=O)c4cc(OC)cc(OC)c4)ccc3n2)cc1,Potency,[1],inactive
CN(C)C(=O)c1ccc(-c2ccc3ncnc(Nc4ccc(F)cc4)c3c2)cc1,Potency,[2],> 46 µM
same,Potency,[3],inactive
same,Potency,[4],inactive
COc1ccccc1CNc1nc(-c2cccc(NS(C)(=O)=O)c2)nc2ccccc12,Potency,[2],> 46 µM
same,Potency,[3],inactive
same,Potency,[4],inactive
O=c1cc(-c2ccc(O)c(O)c2)oc2cc(O[C@@H]3O[C@@H](CO)[C@@H](O)[C@@H](O)[C@H]3O)cc(O)c12,Potency,[2],> 46 µM
same,Potency,[3],7.94 µM (active)
same,outcome,[5],inactive
same,Potency,[6],28.2 µM (active)
same,outcome,[7],inactive
same,outcome,[8],inactive
same,Potency,[9],inactive
same,Potency,[10],inactive
same,Potency,[11],3.98 µM (active)
same,Potency,[12],3.55 µM (active)
same,outcome,[13],inactive
same,Potency,[14],3.98 µM (active)
same,max response,[15],0.762%
same,outcome,[16],inactive
same,Potency,[17],inactive
COCC1=C(C(=O)O)N2C(=O)[C@@H](NC(=O)/C(=N\OC)c3csc(N)n3)[C@H]2SC1,Potency,[1],18 µM (active)
CC1=C2[C@H]([C@@H](C)CC[C@@H]2/C=C(\C)C(=O)O)[C@@H](O)C1,outcome,[18],inactive
same,outcome,[5],inactive
same,outcome,[7],inactive
same,outcome,[8],inactive
same,outcome,[13],inactive
same,max response,[15],-1.15%
same,outcome,[16],inactive
same,outcome,[19],inactive
CN1CCN(c2nc(-c3ccoc3)nc3ccccc23)CC1,Potency,[2],> 46 µM
same,Potency,[3],inactive
same,Potency,[4],inactive
CC(C)=CCC[C@](C)(OC1OC(COC2OCC(O)C(O)C2O)C(O)C(O)C1O)[C@H]1CC[C@]2(C)[C@@H]1[C@H](O)C[C@@H]1[C@@]3(C)CC[C@H](OC4OC(CO)C(O)C(O)C4OC4OC(CO)C(O)C(O)C4O)C(C)(C)[C@@H]3CC[C@]12C (some centres not stated),outcome,[18],inactive
same,Potency,[6],inactive
same,outcome,[7],inactive
same,outcome,[8],inactive
same,Potency,[1],inactive
same,Potency,[9],inactive
same,Potency,[10],inactive
same,Potency,[11],inactive
same,Potency,[12],inactive
same,outcome,[13],inactive
same,Potency,[14],inactive
same,max response,[15],4.44%
same,outcome,[16],inactive
same,Potency,[17],inactive
same,outcome,[19],inactive
COc1cccc(Cn2c(=O)cnc3cnc(N(C)C)nc32)c1,Potency,[2],> 46 µM
same,Potency,[4],inactive
COc1ccc(C[C@H](NC(=O)[C@H](C)NC(=O)CN2CCOCC2)C(=O)N[C@@H](Cc2ccccc2)C(=O)[C@@]2(C)CO2)cc1,Potency,[1],inactive
